Assay outcomes (PubChem BioAssay)
Cruzain noTriton = qHTS Assay for Promiscuous and Specific Inhibitors of Cruzain (without detergent); 200,000 compounds, 2.3% hits; purified cruzain, Z-FR-AMC fluorescence, no detergent; Cruzipain (Trypanosoma cruzi), P25779; Potency, µM, for inactives: max response, negative = inhibition, hits mostly inhibitors; active = well fitted curve in the direction sought with a large enough effect; inconclusive = small, poorly fitted or top-dose-only effect, or another doubt; inactive = no such curve, though single readings can be large; an effect the other way counts as inactive or inconclusive;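 note: potency is the fitted concentration of half-maximal effect; plate controls were enzyme without inhibitor for no effect and buffer without enzyme for full effect; nearly all actives have a fitted effect of over 40% in size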
Target sequence (P25779 123-467 limits assumed): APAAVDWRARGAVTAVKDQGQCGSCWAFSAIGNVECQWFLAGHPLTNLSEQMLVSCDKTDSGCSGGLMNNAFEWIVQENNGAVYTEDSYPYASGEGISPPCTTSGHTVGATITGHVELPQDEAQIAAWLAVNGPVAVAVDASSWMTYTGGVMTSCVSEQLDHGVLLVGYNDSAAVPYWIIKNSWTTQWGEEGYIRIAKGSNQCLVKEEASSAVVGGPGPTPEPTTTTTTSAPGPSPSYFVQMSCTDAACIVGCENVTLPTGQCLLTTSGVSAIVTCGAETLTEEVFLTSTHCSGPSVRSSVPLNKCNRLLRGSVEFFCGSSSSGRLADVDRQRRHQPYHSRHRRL
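Purified cruzain at 1.5 nM, pre-incubated 15 min with compound at room temperature in 100 mM sodium acetate pH 5.5, 5 mM DTT, 0.00005% Triton X-100. Reaction started with 2 uM Z-FR-AMC; AMC fluorescence increase over 60 s gives rate.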
NS1 inh = qHTS Assay for Inhibitors of Influenza NS1 Protein Function; Potency, µM (series often up to 46.1 µM), without a hit: at the highest dose activity, positive = more growth; 270,000 compounds, 0.4% hits; AID 2326, 2010; note: potency is the fitted concentration of half-maximal effect; actives are rising curves; nearly all actives have a fitted effect of over 50% in size
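Compounds were scored for reversing the slow growth caused by influenza A NS1 in S. cerevisiae, measured by optical density at 600 nm. Assay medium contained 2% galactose at pH 6.0; NS1-free yeast of the same strain were the positive control.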
Cruzain inh Det = qHTS Assay for Promiscuous and Specific Inhibitors of Cruzain (with detergent) | Cruzipain (Trypanosoma cruzi), P25779 | purified cruzain, Z-FR-AMC fluorescence, 0.01% Triton | Potency, µM, without a hit: max response, negative = inhibition, actives largely listed as inhibitors | 200,000 compounds, 0.43% hits | AID 1478, 2009; active = well fitted curve in the direction sought with a large enough effect; inconclusive = small, poorly fitted or top-dose-only effect, or another doubt; inactive = no such curve, though single readings can be large; an effect the other way counts as inactive or inconclusive;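 note: potency is the fitted concentration of half-maximal effect; plate controls were neutral wells for no effect and buffer without enzyme for full effect; nearly all actives have a fitted effect of over 40% in size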
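Detergent-containing run (0.01% Triton X-100) in acetate buffer pH 5.5 with 5 mM DTT: enzyme at 1.5 nM final, 15 min compound preincubation at room temperature, then 2 uM Z-FR-AMC substrate. Activity taken as 60 s fluorescence increase at 360/450 nm.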
NS1 inh valid = Assay for Inhibitors of Influenza NS1 Protein Function: Hit Validation; activity change, negative = inhibition, % at 32.9 µM; shares compounds with NS1 inh; 1,400 tested, under 10 active; influenza NS1 function cell assay, 15-point titration; note: 0% is about no effect
PR8 titer = Assay for Inhibitors of Influenza NS1 Protein Function: Influenza virus replication assay in MDCK cells infected with virus A/PR/8/34; shares compounds with NS1 inh; MDCK infected influenza A/PR/8/34, virus titer TCID50; hits give low values; virus titer (log TCID50), log10 TCID50 at 5 µM; 95 compounds, 30% hits; AID 504647, 2011; call rule not given here
* hit, by the source's call; ? = inconclusive; . = not tested or not shown. The full list was thinned out, with hits kept by preference. Unless noted, calls come from the whole dose curve.

SMILES | Cruzain noTriton | NS1 inh | Cruzain inh Det | NS1 inh valid | others
Cc1nc(-c2ccc(Cl)cc2)sc1C1(C)CC(c2c(Cl)cccc2Cl)=NO1 (stereo unspecified) | . | 10µM* | . | 18
COc1cc(C(C(=O)NC2CCCCC2)N(C(=O)c2snc(C(N)=O)c2N)c2ccc(C)cc2)ccc1O (stereo unspecified) | . | ? | . | -14
Cc1cccc(COc2ccccc2C(=O)OCC(=O)N(C)c2c(N)n(Cc3ccccc3)c(=O)[nH]c2=O)c1 | . | -8% | . | .
Cc1cc2nc(-c3ccc(SCC(=O)Nc4ccc(S(=O)(=O)N5CCCC5)cc4)nc3)[nH]c2cc1C | ? | ? | -12% | .
NC(=S)NNC(=O)c1cccc(Cl)c1 | . | 3.2µM* | . | 7
Cc1ccc(NC(=O)CC(=O)c2ccc([N+](=O)[O-])cc2)cc1S(=O)(=O)Nc1cccc(Cl)c1 | . | 14µM* | . | 7 | PR8 titer=7.5*
Cc1ccc(-c2nc(N)sc2CC(=O)OCC(=O)NCCC(C)C)cc1 | -24% | -3% | -13% | .
O=C1CN(C(=O)c2ccc(Br)o2)C(c2ccccc2)c2cc(Br)ccc2N1 (stereo unspecified) | ? | 11µM* | -1% | -10
COc1ccc(C(=O)NCC(=O)N2CCN(c3ccc(F)cc3)CC2)cc1 | . | 19% | . | .
COc1cc(C2C(C(=O)Nc3ccc(C)cc3C)=C(C)Nc3nc(SCc4ccccc4)nn32)cc(OC)c1OC (stereo unspecified) | 4% | . | -1% | .
CCC(CC)c1nnc(NC(=O)c2ccc(S(=O)(=O)N3CCc4ccccc4C3)cc2)s1 | ? | 12% | -4% | .
O=C(O)c1cc(N/N=C/c2ccc(N3CCOCC3)s2)ccc1Cl | 16% | 11µM* | -24% | 23
CCOC(=O)N1CCN(c2c(NCCCN(CC)CC)c(=O)c2=O)CC1 | -8% | 10% | -2% | .
O=c1[nH]c(C2CCCN(S(=O)(=O)c3ccc(F)cc3)C2)nc2c1nnn2Cc1ccc(F)cc1 (stereo unspecified) | . | ? | . | -5
CCN(CC)CCOc1ncnc2c1oc1ccccc12 | -1% | -2% | -1% | .
Cn1c(=O)cc(OCC(=O)NCc2cccnc2)c2ccccc21 | -12% | 1% | 0% | .
CCn1c(SCC(=O)N2CCC(C)CC2)nc2c(c1=O)SCC2 | . | 2µM* | . | -12
O=C(COc1ccccc1Cl)N1CCN(c2ccc([N+](=O)[O-])c(N3CCCCC3)c2)CC1 | -17% | ? | -6% | -17
COc1ccc(OC)c(NC(=O)Cc2c(C)n(C(=O)c3ccc(Cl)cc3)c3ccc(OC)cc23)c1 | -5% | . | 1% | .
Cc1ccc(N2C(=O)[C@@H]3[C@H](C2=O)C2CCCN2[C@@H]3C(=O)c2ccccc2)cc1 (stereo partly specified) | ? | 5% | -4% | .
CCc1cc2c(-c3ccccc3)cc(=O)oc2cc1OCC(C)=O | . | -55% | . | .
Cc1ccc(CNC(=O)Cn2nc(C)n3cccc3c2=O)cc1 | -1% | . | -4% | .
COc1ccc(/C=C(/NC(=O)c2ccc(OC)c(OC)c2)C(=O)NCCc2c[nH]c3ccccc23)cc1 | ? | 7.9µM* | -3% | 4
O=C(OCCN1CCOCC1)c1cccs1 | 5% | -3% | 4% | .
Cc1ccc(-c2nc3cc(C(C)C)ccc3o2)cc1NC(=O)c1cc2ccccc2o1 | ? | . | -1% | .
SMILES | Cruzain noTriton | NS1 inh | Cruzain inh Det | NS1 inh valid | others
CCOc1ccc(CC(=O)NCC(=O)NCc2cc(=O)n(C)c(=O)n2C)cc1 | . | -6% | . | .
COc1ccc(C(=O)CSc2nnc(-c3ccccn3)n2Cc2ccco2)cc1 | ? | ? | -8% | -9
COc1ccc(C(=O)COC(=O)c2nn(C)cc2Cl)cc1 | . | -9% | . | .
CN(C)c1ccc(NC(=O)c2cn(-c3ccccc3)nc2-c2cccs2)cc1 | ? | 8% | -1% | .
COc1ccc(NC(=O)Cn2cc(S(=O)(=O)c3ccc(C)cc3)c(=O)c3ccccc32)cc1OC | ? | . | -6% | .
CN(CCNC(=O)C1CCC(=O)N(Cc2cccc(F)c2)C1)CCc1ccccc1 (stereo unspecified) | . | 13% | . | .
CN(Cc1ccc(F)cc1)C(=O)c1cc(COc2ccc(F)cc2F)on1 | . | -3% | . | .
COc1ccc(C(c2c(NC(=O)c3ccccc3)sc(C)c2C)N2CCN(CCO)CC2)cc1 (stereo unspecified) | -6% | ? | -9% | -18
Cc1cc(/C=C2/SC(=O)NC2=O)c(C)n1-c1ccc(N2CCOCC2)cc1 | 17% | 5% | -2% | .
O=C(OCn1nnc2ccccc2c1=O)c1ccc2ccccc2n1 | -8% | 16µM* | -4% | -17
COc1ccc(CC(=O)NCC(=O)N/N=C/c2c[nH]c3ccccc23)cc1 | . | -9% | . | .
COc1ccc(Cl)cc1NC(=O)c1cc2c(=O)n3ccccc3nc2s1 | 4% | . | -12% | .
COc1ccc(N(C)S(=O)(=O)c2cccc(C(=O)OCC(=O)NCc3ccccc3OC)c2)cc1 | . | 5% | . | .
Cc1nnc2n(-c3ccc(Cl)cc3)c(=O)c3c4c(sc3n12)CN(C)CC4 | -19% | 0% | -5% | .
O=C(COc1ccc(Cl)cc1)N1CCN(c2ccc([N+](=O)[O-])c(N3CCCCC3)c2)CC1 | -7% | 11µM* | -4% | ?
Cc1ccccc1CC(=O)N1CCN(S(=O)(=O)c2cccs2)CC1 | . | 2% | . | .
N[C@@H](Cc1ccccc1)c1nnc(SCc2ccccc2Cl)o1 | 18% | -33% | 4% | .
CCn1c2ccccc2c2cc(N=C3SC(CC(=O)Nc4ccccc4OC)C(=O)N3C)ccc21 (stereo unspecified) | ? | 4µM* | 3% | -25
CN1CCN(/N=C/c2nc(-c3cccc([N+](=O)[O-])c3)n3ccccc23)CC1 | -20% | 9% | -7% | .
COc1ccc(N(C(=O)CNC(=O)c2cccs2)C(C(=O)NCC2CCCO2)c2ccccc2)c(OC)c1 (stereo unspecified) | . | -11% | . | .
Cc1nc(C)c(-c2nnc(-c3ccc(C(C)(C)C)cc3)o2)cc1C(=O)NN | ? | 10µM* | -7% | 29
Cc1nc(NC(=O)CSc2nnc(-c3ccccc3)c(-c3ccccc3)n2)c(Cl)cc1Cl | ? | 8% | -13% | .
Cc1cc2cc(CCNC(=O)c3ccc(C)c([N+](=O)[O-])c3)c(=O)[nH]c2cc1C | ? | 26% | -10% | .
O=C1OCCN1C(=O)[C@H]1[C@H](c2ccc([N+](=O)[O-])cc2)C(c2cccc(Cl)c2)=NN1c1ccccc1 | 11µM* | 22µM* | 0% | 28
